Data on 36 compounds can be found in PubChem BioAssay.

Activity calls are given as the source filed them. Unless noted, the rule behind the calls is not given here.

Test [1] is described as follows: blood-stage malaria parasite viability loss – strain 3D7, DAPI fluorescence, 100 nL, primary screen (AID 1184).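 Note: parasites grown inside human red blood cells in medium with human serum.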 To be noted: P. falciparum 3D7 growth, 3 d, higher = more signal.
Test [2] deals with Homeobox protein Hox-A13 (Mus musculus) (UniProt Q62424). Kind of test: disruptors of Hoxa13 oligonucleotide interaction – biochemical, fluorescence polarization, labeled oligonucleotide, primary screen (AID 1185). To be noted: Hoxa13:DNA binding, 15 min, higher = more signal, called active from +8 up or from −8 down.
Chain of Homeobox protein Hox-A13 (Mus musculus) (Q62424 whole entry, looked up): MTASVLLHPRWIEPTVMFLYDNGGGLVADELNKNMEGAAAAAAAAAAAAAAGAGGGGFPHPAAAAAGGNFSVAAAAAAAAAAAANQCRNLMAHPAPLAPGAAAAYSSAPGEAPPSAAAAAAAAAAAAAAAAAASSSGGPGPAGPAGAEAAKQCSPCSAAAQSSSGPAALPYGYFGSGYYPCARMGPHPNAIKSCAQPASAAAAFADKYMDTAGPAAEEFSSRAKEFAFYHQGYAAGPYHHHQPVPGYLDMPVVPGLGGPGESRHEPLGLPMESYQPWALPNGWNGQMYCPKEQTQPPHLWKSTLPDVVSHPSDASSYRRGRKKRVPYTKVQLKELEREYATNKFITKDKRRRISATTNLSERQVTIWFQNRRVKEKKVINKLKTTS
Test [3] can be described thus: blockers of DNA damage checkpoint Chk1 activation – imaging, HeLa, hydroxyurea, phospho-Chk1 antibody, percent positive cells, primary screen (AID 1186). To be noted: hydroxyurea-induced phospho-Chk1 immunofluorescence imaging, higher = more signal.
A short description of test [4]: blockers of DNA damage checkpoint Chk1 activation – imaging, HeLa, hydroxyurea, phospho-Chk1 nuclear intensity, primary screen (AID 1187). Note: test concentration not given here. To be noted: hydroxyurea-induced phospho-Chk1 immunofluorescence imaging, higher = more signal.

As to `CCOC(=O)C[C@H]1[C@H](OC(=O)c2cc3ccccc3oc2=O)[C@@H](NC(=O)c2ccccc2)c2cc(OCCCO)ccc2N1C(=O)Cc1ccc(OC)cc1`, the z-score in test [1] was -2.11; in test [2], -0.814 (inactive); in test [3], -0.35 (inactive); in test [4], -0.0607 (inactive).

Take `COc1ccc(/C=C/C(=O)c2cccc(OCC(=O)OC(C)(C)C)c2)cc1`: the z-score in test [1] was -0.732; in test [2] it was -3.31 (inactive); in test [3] it was -0.0499 (inactive); in test [4], 0.373 (inactive).

`C=CCN1C(=O)[C@@]2(O[C@@H](CCn3cc(CCO)nn3)[C@H]([Si](C)(C)c3ccc(OC)cc3)[C@H]2C)c2cc(NC(=O)c3ccc(OC)cc3)ccc21`: the z-score in test [1] is -2.65; in test [2], -4.19 (inactive); in test [3], 1.09 (inactive); in test [4], 1.28 (inactive).

Consider `C=C(COC)C(=O)CC[C@H](OC(=O)c1cccnc1)c1cccc(OCCO)c1`, for which the z-score in test [1] is -1.66; in test [2], -3.09 (inactive); in test [3] it was -0.458 (inactive); in test [4], -0.203 (inactive).

Regarding `[N-]=[N+]=NCc1ccccc1C[C@@]1(C(=O)NCc2ccccc2)N=C(c2ccc(OCCCO)cc2)O[C@@H]1c1ccccc1`, the z-score in test [1] is -2.15; in test [2], 0.77 (inactive); in test [3] it was -1.01 (inactive); in test [4], -1.39 (inactive).

With `C[N+](C)(C)CCCCNC(=O)[C@@H]1C[C@@H]2C(=O)NCC(=O)N2[C@@H]1c1cccc(OCCO)c1`, the z-score was -0.664 in test [1], -1.4 (inactive) in test [2], 0.469 (inactive) in test [3] and 1.31 (inactive) in test [4].

As for `CC(C)C(CO)N1C(=O)[C@@H]2C3C(=O)OCCC/C=C\[C@H]3OC23C=CCN(C(C)C)C(=O)[C@@H]13` (some centres undefined), the z-score in test [1] is 0.0709; in test [2] it was -4.01 (inactive); in test [3], -1.29 (inactive); in test [4], -1.14 (inactive).

Regarding `C=CCC(OC(C)=O)[C@@H]1[C@@H](N(Cc2cccc3ccccc23)C(=O)c2cccc3ccccc23)c2cc(OCCCO)ccc2N1C(=O)Cc1ccc(OC)cc1` (some centres undefined), the z-score in test [1] is -2.48; in test [2], -1.57 (inactive); in test [3] it was -0.0578 (inactive); in test [4], 0.507 (inactive).

Take `O=C1c2ccccc2[C@@]2(Cc3ccccc3N(CC(F)(F)F)C2=O)[C@H](c2ccc(CO)cc2)N1Cc1ccccc1C(F)(F)F`: the z-score is 0.226 in test [1], -0.0255 (inactive) in test [2], -0.563 (inactive) in test [3] and -0.816 (inactive) in test [4].

Consider `O=C1O[C@H](c2ccccc2)[C@H](c2ccccc2)N2[C@H]1[C@@H](C(=O)Nc1nc3ccccc3s1)[C@]1(C(=O)Nc3ccc(C#CCCO)cc31)[C@H]2c1ccccc1OCCO`, for which the z-score in test [1] is -2.23; in test [2] it was 2.73 (inactive); in test [3], 0.288 (inactive); in test [4] it was 0.492 (inactive).

Consider `COCCCNC(=O)[C@@]1(Cc2ccccc2CN=[N+]=[N-])COC(c2ccc(OCCCO)cc2)=N1`, for which the z-score in test [1] is -2.1; in test [2], -4.83 (inactive); in test [3] it was -0.742 (inactive); in test [4], -0.73 (inactive).

`C[N+](C)(C)CCCC[C@@H]1NC(=O)[C@@H]2C[C@H](C(=O)NCCCCCNC(=O)CS)[C@H](c3ccc(O)cc3)N2C1=O`: the z-score is -0.34 in test [1], -1.22 (inactive) in test [2], -0.536 (inactive) in test [3] and -0.272 (inactive) in test [4].

On to `O=C(NCc1ccccc1)[C@@H]1c2ccccc2C(=O)N(Cc2ccccc2Cl)[C@H]1c1ccc(CO)cc1`, for which the z-score in test [1] is 0.187; in test [2], -0.497 (inactive); in test [3], -0.0434 (inactive); in test [4] it was 0.206 (inactive).

With `COC(=O)c1c2oc(c1C(=O)OC)C(=O)N[C@@H](C(C)C)Cn1nncc1C1(CCCCC1)NC(=O)N[C@H](CO)CC2`, the z-score in test [1] is 0.0974; in test [2], -1.72 (inactive); in test [3], -0.259 (inactive); in test [4], 0.158 (inactive).

As to `C=CCNC(=O)[C@H]1[C@@H]2C(=O)O[C@@H](c3ccccc3)[C@@H](c3ccccc3)N2[C@@H](c2ccc(OCCO)cc2)[C@]12C(=O)Nc1ccc(C#CCCO)cc12`, the z-score is -0.739 in test [1], -3.71 (inactive) in test [2], -0.229 (inactive) in test [3] and -0.205 (inactive) in test [4].

As to `COC(=O)C1=CC(c2ccc(CO)cc2)=CC(c2cccs2)N(C)C=C1C(=O)OC` (centres undefined), the z-score in test [1] was -1.75; in test [2] it was -6.41 (inactive); in test [3], -0.261 (inactive); in test [4], -0.22 (inactive).

For the compound `C=C(COC)C(=O)CC[C@H](OC(=O)c1ccccc1-c1ccccc1C(=O)O)c1ccccc1OCCO`, the z-score was -1.11 in test [1], -3.93 (inactive) in test [2], 0.269 (inactive) in test [3] and -0.228 (inactive) in test [4].

`COCCOC(=O)N1C(=O)[C@@]2(c3cc(C#CCNC(N)=O)ccc31)[C@H](C(=O)NC[C@H](O)c1ccccc1)[C@H]1C(=O)O[C@H](c3ccccc3)[C@H](c3ccccc3)N1[C@@H]2c1ccc(O)cc1`: the z-score was 0.418 in test [1], -2.4 (inactive) in test [2], -0.134 (inactive) in test [3] and -0.595 (inactive) in test [4].

On to `CC(C)(C)OC(=O)CC[C@@]1(C(=O)NCc2ccccc2)N=C(c2ccc(OCCCO)cc2)O[C@@H]1c1ccccc1CN=[N+]=[N-]`, for which the z-score is -2.72 in test [1], -0.088 (inactive) in test [2], -0.763 (inactive) in test [3] and -0.84 (inactive) in test [4].

`Cc1ccc(S[C@]2(C(=O)NCC(C)C)CC(=O)N(C(C)C)[C@@H]2c2ccc(CO)cc2)cc1`: the z-score in test [1] was -1.79; in test [2] it was 1.8 (inactive); in test [3], -0.273 (inactive); in test [4], -0.0385 (inactive).

Regarding `CC(C)C(CO)N1C(=O)[C@@H]2[C@H]3C(=O)OCC=C[C@H]3OC23C=CCN(Cc2ccccc2)C(=O)[C@@H]13` (some centres undefined), the z-score in test [1] was -0.383; in test [2], -2.93 (inactive); in test [3], -0.228 (inactive); in test [4] it was -0.647 (inactive).

`C=CCN1C(=O)[C@@]2(O[C@@H](CCn3cc(CCO)nn3)[C@H]([Si](C)(C)c3ccc(OC)cc3)[C@H]2C)c2cc(N3C(=O)c4cccc5cccc3c45)ccc21`: the z-score in test [1] is -2.85; in test [2], -5.26 (inactive); in test [3], -1.11 (inactive); in test [4], -0.144 (inactive).

With `C=C(/C(=C/C[C@H](OC(=O)c1ccncc1)c1cccc(OCCO)c1)c1cc(C(=O)OC)ccc1OC)C(C)C`, the z-score is -2.77 in test [1], -2.91 (inactive) in test [2], -1.09 (inactive) in test [3] and -1.36 (inactive) in test [4].

Turning to `CO[C@H]1O[C@H](CO)[C@@H](OC(=O)CCc2ccccc2)[C@@H]2OC(=O)[C@H](Cc3ccccc3)C/C=C/C[C@@H](Cc3ccccc3)C(=O)O[C@@H]12`, the z-score in test [1] is -1.58; in test [2] it was -2.71 (inactive); in test [3] it was -0.527 (inactive); in test [4], -0.474 (inactive).

Consider `COCCCNC(=O)[C@@]1(C)c2ccccc2C(=O)N(Cc2cc(F)cc(C(F)(F)F)c2)[C@H]1c1ccc(CO)cc1`, for which the z-score was -0.753 in test [1], -2.01 (inactive) in test [2], -0.1 (inactive) in test [3] and 0.802 (inactive) in test [4].

`COC(=O)C(CC#Cc1ccc2c(c1)[C@]1(C(=O)N2)[C@H](C(N)=O)[C@H]2C(=O)O[C@H](c3ccccc3)[C@H](c3ccccc3)N2[C@@H]1c1ccc(O)cc1)C(=O)OC`: the z-score is -0.91 in test [1], -3.34 (inactive) in test [2], 0.16 (inactive) in test [3] and 0.819 (inactive) in test [4].

Take `CC(C)(C)OC(=O)CC[C@@]12N=C(c3ccc(OCCCO)cc3)O[C@@H]1c1ccccc1CN(Cc1ccccc1)C2=O`: the z-score in test [1] was -2.3; in test [2], -1.33 (inactive); in test [3] it was -0.543 (inactive); in test [4] it was 0.0228 (inactive).

Turning to `CC(C)(C)OC(=O)CC[C@@]1(C(=O)N2CCOCC2)N=C(c2ccc(OCCCO)cc2)O[C@@H]1c1ccccc1`, the z-score was -1.19 in test [1], -4.03 (inactive) in test [2], -0.31 (inactive) in test [3] and -0.323 (inactive) in test [4].

For the compound `CC(C)N1C(=O)c2ccccc2[C@@H](C(=O)NCc2ccccc2)[C@@H]1c1ccc(CO)cc1`, the z-score was -0.3 in test [1], -0.468 (inactive) in test [2], -0.67 (inactive) in test [3] and -0.869 (inactive) in test [4].

For the compound `Cc1ccc(S[C@]2(C(=O)NC3CC3)CC(=O)N(Cc3ccccc3C(F)(F)F)[C@@H]2c2ccc(CO)cc2I)cc1`, the z-score was -0.215 in test [1], -1 (inactive) in test [2], 0.104 (inactive) in test [3] and 0.576 (inactive) in test [4].

With `C=CC[C@]1(C(=O)N(C)C)N=C(c2ccc(OCCCO)cc2)O[C@H]1c1ccccc1CN=[N+]=[N-]`, the z-score in test [1] is -2.49; in test [2], -4.33 (inactive); in test [3] it was -0.0783 (inactive); in test [4], 0.347 (inactive).

In the case of `C=CCOC(=O)[C@H]1[C@@H]2C(=O)O[C@@H](c3ccccc3)[C@@H](c3ccccc3)N2[C@@H](c2ccc(OCCOC(=O)[C@H]3C[C@H]4C(=O)N5CCC[C@H]5C(=O)N4[C@H]3c3cccc(OCCO)c3)cc2)[C@]12C(=O)Nc1ccccc12`, the z-score in test [1] was -1.9; in test [2], 1.42 (inactive); in test [3], 0.217 (inactive); in test [4], 0.5 (inactive).

As to `CC(C)(C)OC(=O)CC[C@]1(C(=O)NCc2ccccc2)COC(c2ccc(OCCCO)cc2)=N1`, the z-score in test [1] was -0.561; in test [2], -5.02 (inactive); in test [3] it was 0.0879 (inactive); in test [4], 0.166 (inactive).

Regarding `CC(CO)N1C(=O)[C@@H]2C3C(=O)OCCC/C=C\[C@H]3OC23C=CCN(Cc2ccccc2)C(=O)[C@@H]13` (some centres undefined), the z-score in test [1] is -0.518; in test [2], -5.46 (inactive); in test [3], -0.6 (inactive); in test [4], -0.674 (inactive).

Consider `C=CCC(OC(C)=O)[C@@H]1[C@@H](N(Cc2ccc(-c3cccc(C(F)(F)F)c3)o2)C(=O)c2ccc(-c3ccccc3)cc2)c2cc(OCCCO)ccc2N1C(=O)Cc1ccc(OC)cc1` (some centres undefined), for which the z-score in test [1] is -0.809; in test [2], -0.497 (inactive); in test [3], -0.138 (inactive); in test [4] it was -0.0148 (inactive).

On to `COc1ccc(C#Cc2ccc3c(c2)[C@]2(C(=O)N3)[C@H](c3ccc(O)cc3)N3[C@H](c4ccccc4)[C@H](c4ccccc4)OC(=O)[C@H]3[C@@H]2C(N)=O)cc1`, for which the z-score in test [1] is -1.17; in test [2], -0.123 (inactive); in test [3], 0.186 (inactive); in test [4], 0.381 (inactive).
